Screening data deposited in PubChem BioAssay by several laboratories.
Sampled rows, rich in hits. Any-hit rate of the full collection: about 1.3%.
S1P2 antag: human S1P2 receptor antagonists, primary screen, cell-based; Sphingosine 1-phosphate receptor 2 (Homo sapiens), O95136; cell-based S1P2 antagonist assay, inhibition at 5 uM; inhibition, % at 5 µM; 97,000 tested, 0.21% active; AID 736, 2007; in the data active = inhibition above about 45%;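 note: CRE beta-lactamase reporter cells expressing human S1P2 stimulated with S1P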
Target sequence (O95136 whole entry, looked up): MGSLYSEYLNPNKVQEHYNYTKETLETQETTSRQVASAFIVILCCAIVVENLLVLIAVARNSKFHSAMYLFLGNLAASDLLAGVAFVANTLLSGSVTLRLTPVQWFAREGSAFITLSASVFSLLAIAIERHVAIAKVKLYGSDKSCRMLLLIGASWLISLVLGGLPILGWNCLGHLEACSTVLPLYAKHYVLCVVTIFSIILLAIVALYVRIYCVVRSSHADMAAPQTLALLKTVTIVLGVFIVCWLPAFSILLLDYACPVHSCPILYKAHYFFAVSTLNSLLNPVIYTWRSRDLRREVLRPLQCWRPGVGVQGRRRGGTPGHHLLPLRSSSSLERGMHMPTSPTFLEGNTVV
GALR2 antag: GALR2 antagonists in receptor-expressing cells, primary screen | antagonist mode | inhibition, % at 4 µM | 140,000 tested, 0.39% active; in the data active = inhibition above about 27%;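 note: cells stimulated with galanin 1-16 at roughly its EC80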
Target sequence (O43603 whole entry, looked up): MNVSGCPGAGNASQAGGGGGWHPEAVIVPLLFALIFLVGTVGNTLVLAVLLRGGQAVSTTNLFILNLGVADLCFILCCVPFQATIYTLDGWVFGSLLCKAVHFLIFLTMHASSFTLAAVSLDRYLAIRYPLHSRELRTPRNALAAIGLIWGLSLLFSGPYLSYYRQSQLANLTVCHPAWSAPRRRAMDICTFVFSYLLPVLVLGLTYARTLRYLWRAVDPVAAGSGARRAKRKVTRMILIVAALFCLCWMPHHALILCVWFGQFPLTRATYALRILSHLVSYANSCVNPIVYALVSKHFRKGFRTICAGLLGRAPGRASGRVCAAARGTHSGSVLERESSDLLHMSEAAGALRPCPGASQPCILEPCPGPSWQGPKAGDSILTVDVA
S1P2 agonist: S1P2 receptor agonists, primary screen, cell-based. Sphingosine 1-phosphate receptor 2 (Homo sapiens), O95136. S1P2-expressing cell line, agonist reporter read-out. activation, % at 4.5 µM. 97,000 tested, 0.46% active; in the data active = activation above about 16%
GALR2 agonist: GALR2 receptor agonists, primary screen, cell-based. GALR2-expressing cells, agonist activation read-out. Galanin receptor type 2 (Homo sapiens), O43603. activation, % (concentration not given with the values). 140,000 tested, 0.48% active; in the data active = activation above about 5%, passing the limit was not always enough
cytoskel mod: modifiers of F-actin cytoskeleton organization, primary screen, imaging, HUVEC, phalloidin staining, high-content imaging. inhibition, % at 2 µM. HUVEC TNFa F-actin phalloidin imaging. 91,000 tested, 0.18% active;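 active = inhibition above the batch mean plus 3 SD and confirmed as a hit by visual image inspection, cut at about 30% in these data, passing the limit was not always enough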
Each line names hits and unclear results; the compound was inactive in the other large screens.

CCOC(=O)Nc1ccc2c(c1)N(C(=O)CCN(C)C)c1ccccc1S2	GALR2 antag 30
CCCn1c(N)c(C(=O)CSc2nc3ccccc3n2CCC#N)c(=O)n(C)c1=O	S1P2 agonist 26
Cc1c(Cl)cccc1NC(=S)N1CCC(C(N)=O)(N2CCCCC2)CC1	none (no result: S1P2 antag, S1P2 agonist, cytoskel mod)
CC(C)(C)C(=O)Nc1cc(NC(=O)C(C)(C)C)cc(C(=O)Nc2cc(C(=O)O)cc(C(=O)O)c2)c1	none (no result: S1P2 antag, S1P2 agonist, cytoskel mod)
COc1cc2nc3c4ccccc4n(CC#N)c3nc2cc1OC	none
NS(=O)(=O)c1ccc(CCNc2ncnc3sccc23)cc1	none
CCC(C)n1c(SCc2ccc([N+](=O)[O-])cc2)nc2ccsc2c1=O (stereo unspecified)	none (no result: S1P2 antag, S1P2 agonist, cytoskel mod)
Cc1ccc(-c2cc(C(F)F)nc(NCc3cccnc3)n2)cc1	GALR2 agonist 5.0
COC(=O)c1cc2c(C)[nH]c(C)c2cc(C(=O)OC)c1=O	none (no result: S1P2 antag, S1P2 agonist, cytoskel mod)
Cc1cc(C)n(CCc2nc3c4ccccc4n(CC#N)c(=O)n3n2)n1	S1P2 agonist 29
COc1ccc(CCN2CC(C#N)=C3c4cc(OC)c(OC)cc4CCN3C2)cc1OC	S1P2 agonist 24
Cc1cc(C)n(-c2nc(NCCO)c3c4c(sc3n2)CCCC4)n1	GALR2 agonist 8.1
CCOC(=O)c1sc(Nc2nc3c(OC)cccc3s2)nc1C	GALR2 agonist 46 (no result: S1P2 antag, S1P2 agonist, cytoskel mod)
CCn1c2ccccc2c2nc3ccccc3nc21	S1P2 agonist 19
O=C(COC(=O)/C(=C/c1cccs1)c1cccs1)NC(c1ccccc1)c1ccccc1	none (no result: S1P2 antag, S1P2 agonist, cytoskel mod)
COc1ccc(/C=c2\sc3nc(-c4ccccc4)c(-c4ccccc4)n3c2=O)cc1OC	S1P2 agonist 22
CCOC(=O)c1cc(CC)sc1NC(=O)c1cc(OC)c(OC)c(OC)c1	S1P2 agonist 16
Cc1cc(C(=O)O)c(=O)[nH]c1C	none
Cc1ccc2sc(NC(=O)c3ccc(N4C(=O)CCC4=O)cc3)nc2c1C	GALR2 agonist 6.7 (no result: S1P2 antag, S1P2 agonist, cytoskel mod)
COc1ccccc1NC(=O)CSc1ncnc2c1oc1ccccc12	S1P2 agonist 24
COc1cc(S(=O)(=O)N2CCN=C2c2ccccc2)ccc1F	S1P2 agonist 27
Cc1cc(C)n(-c2nc(NCCCO)c3c4c(sc3n2)CCCC4)n1	GALR2 agonist 36
COc1ccc2occ(C(C)=O)c2c1	none
COc1cc(NC(=O)COC(C)=O)c(C)cc1[N+](=O)[O-]	none (no result: S1P2 antag, S1P2 agonist, cytoskel mod)
O=C(N=Nc1c(O)[nH]c2ccc(Cl)cc12)c1cc(-c2cccs2)nc2ccccc12	none (no result: S1P2 antag, S1P2 agonist, cytoskel mod)
Cc1ccc(-c2noc(CSc3nc(N)cc(N)n3)n2)cc1	cytoskel mod 35
COc1ccc(S(=O)(=O)N/N=C(/C)c2cccc(NC(=O)c3ccccc3Cl)c2)cc1	none
Cc1sc(NC(=S)NC(=O)C2CCCCC2)c(C(N)=O)c1C	none (no result: S1P2 antag, S1P2 agonist, cytoskel mod)
CN1CCC/C1=C/C=C1\SC(=S)NC1=O	none (no result: S1P2 antag, S1P2 agonist, cytoskel mod)
Cc1ccc(-c2cc(-c3ccc(C)o3)nc(N)c2C#N)cc1	none
CCOC(=O)c1[nH]c2ccc(F)cc2c1NC(=O)c1cc(OC)c(OC)c(OC)c1	S1P2 agonist 18
CCn1c2ccccc2c2nc3cc(OC)c(OC)cc3nc21	S1P2 agonist 23
CC(O)C1C(=O)OC2(C)CC(C)(C)NC(=S)N12 (stereo unspecified)	S1P2 agonist 44
CCSc1nnc([C@H](Cc2ccccc2)NC(=O)OC(C)(C)C)o1	none
COc1cc(/C=c2/sc3nc(-c4ccccc4)c(-c4ccccc4)n3c2=O)cc(OC)c1OC	none (no result: S1P2 antag, S1P2 agonist, cytoskel mod)
O=C(COC(=O)COc1cccc(Br)c1)Nc1c(Cl)cccc1Cl	none (no result: S1P2 antag, S1P2 agonist, cytoskel mod)
Cc1ccnc(SCC(=O)Nc2sc3c(c2C#N)CCCC3)n1	S1P2 antag 47
CN(C)c1ccc(-c2nn3c(-c4ccc(Cl)cc4Cl)nnc3s2)cc1	GALR2 agonist 6.0 (no result: S1P2 antag, S1P2 agonist, cytoskel mod)
Cc1ccccc1Nc1nc(N)nc(COC(=O)c2cccc(S(=O)(=O)NCc3ccccc3)c2)n1	GALR2 agonist 5.0 (no result: S1P2 antag, S1P2 agonist, cytoskel mod)
Cc1cc(C(=O)CN2C(=O)NC(C)(c3cccc(Br)c3)C2=O)c(C)n1Cc1ccco1 (stereo unspecified)	S1P2 agonist 36
O=C(CCNC(=O)OCc1ccccc1)NC1CCCCCC1	none (no result: S1P2 antag, S1P2 agonist, cytoskel mod)
Cc1cc(C(=O)CSc2nnnn2C)c(C)n1-c1ccc2c(c1)OCCO2	none
COc1ccc2c(c1)c1nnc(SC)nc1n2C	none
C#CCn1cc(C=C2C(=O)c3ccccc3C2=O)c2ccccc21	none (no result: S1P2 antag, S1P2 agonist, cytoskel mod)
CCCCCCN1C(=O)C(O)=C(C(C)=O)C1c1ccc(Cl)cc1 (stereo unspecified)	none (no result: S1P2 antag, S1P2 agonist, cytoskel mod)
CC(C)CCN1CC(C(=O)NCCC2=CCCCC2)CC1=O (stereo unspecified)	cytoskel mod 68
CCCCOc1ccccc1NC(=O)Cn1c(-c2nonc2N)nc2ccccc21	GALR2 agonist 7.8 (no result: S1P2 antag, S1P2 agonist, cytoskel mod)
Nc1nc(Br)c2c(F)cccc2c1-c1ccc(Cl)cc1	S1P2 agonist 38, GALR2 agonist 13
O=C(CSc1nc2ccccc2c(=O)n1-c1ccc(F)cc1F)c1c[nH]c2ccccc12	none (no result: S1P2 antag, S1P2 agonist, cytoskel mod)
COc1ccccc1NS(=O)(=O)c1cc([N+](=O)[O-])ccc1N/N=C/c1c[nH]c2ccccc12	S1P2 antag 62
Cn1nc(-c2ccc(N3CCOCC3)c(NS(=O)(=O)c3ccc(Cl)cc3)c2)c2ccccc2c1=O	none
COc1cc2c(cc1NC(=O)CSc1nc3ccc(C)cc3[nH]1)oc1ccccc12	none (no result: S1P2 antag, S1P2 agonist, cytoskel mod)
Cc1ccc(-c2cc(C(=O)NCc3ccccn3)no2)cc1	cytoskel mod 77
COc1ccc(/C=N/Nc2snc(SC)c2C#N)cc1OC	GALR2 agonist 5.1
CC(C)CC(=O)Nc1ccc(-c2nc3ccccc3c(=O)[nH]2)cc1	none (no result: S1P2 antag, S1P2 agonist, cytoskel mod)
CCCc1nn(-c2cc(Cl)ccc2OC)c2c1C(=O)CCC2	S1P2 agonist 59
Cc1ccc(-c2cc(C(F)F)nc(NCc3cccs3)n2)cc1	none (no result: S1P2 antag, S1P2 agonist, cytoskel mod)
Cc1ccc(-c2nc(-c3cccnc3)sc2CC(=O)Nc2ccc3nc(C)sc3c2)cc1	none (no result: S1P2 antag, S1P2 agonist, cytoskel mod)
O=C(O)c1ccc2c(c1)C(=O)N(c1ccc(Cl)cn1)C2=O	none
COc1cccc(-c2nnc3n2N=C(C(C)(C)C)CS3)c1	S1P2 antag 98
CC(=O)N1CCC(N(CCN2CCOCC2)C(=S)Nc2cc(C)ccc2C)CC1	none (no result: S1P2 antag, S1P2 agonist, cytoskel mod)
CCOc1ccc(C(=O)NCC(=O)OCc2ccc(F)cc2Cl)cc1	none (no result: S1P2 antag, S1P2 agonist, cytoskel mod)
CC(=O)Nc1ccc(NC(=S)Nc2ccccc2)cc1	none
Cc1nc(SCC(=O)Nc2ccc3c(c2)OCCO3)c2oc3ccccc3c2n1	S1P2 agonist 19
CC(C)Cn1c(N)c(C(=O)COC(=O)c2ccc3ccccc3n2)c(=O)n(C)c1=O	S1P2 agonist 22
CCN(CC)c1ccc(-c2nn3c(-c4ccccc4OC)nnc3s2)cc1	GALR2 agonist 6.8
COc1cc2c(cc1OC)CN(c1ccc([N+](=O)[O-])cc1C#N)CC2	none (no result: S1P2 antag, S1P2 agonist, cytoskel mod)
